This is a sample that favours compounds with a hit; in the whole collection about 6.3% have one here.
Abs 340nm: compound absorbs light at 340 nm; 65,000 tested, under 10 active; fold change at 10 µM; compound absorbance at 340 nm, fold over control; AID 708;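 active means at 10 µM dose, initial 340 nm absorbance at least 2 fold that of control wells; inactive means change under 2 fold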;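 further: initial absorbance extrapolated from kinetic A340 decline of NADH oxidation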
DPM-DC inhibit: S. pneumoniae DPM-DC inhibition; purified DPM-DC, PK/LDH coupled NADH fluorescence; calls only at 10 µM; 65,000 compounds, 0.49% hits;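 active means the 320 compounds with the highest percent inhibition in the single-dose primary screen, excluding strongly autofluorescent ones, cut at about 32% in these data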;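 further: kinetic rate of NADH fluorescence loss reporting ADP formed by the decarboxylase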
Spn MK inh: inhibitors of Streptococcus pneumoniae mevalonate kinase | purified MK, PK/LDH-coupled NADH absorbance 340 nm | inhibition, % at 10 µM | 65,000 compounds, 0.48% hits | AID 555;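 active means ranked among the strongest by inhibition in the single 10 µM screen, a fixed top-ranked set picked for dose follow-up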
NADH enzymes: inhibition of NAD/NADH coupling enzymes, library profiling. coupled PK/LDH NADH assays, four targets. IC50, µM (titrated, usually from 10 µM), without a hit: at the top dose inhibition. 65,000 compounds, 0.02% hits. AID 774;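 active means single-dose screening hits from any of four coupled enzyme assays that gave an IC50 when retested across doses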;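 further: the DPM-DC format reads NADH fluorescence rather than 340 nm absorbance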
PMK inhibit: blocks S. pneumoniae phosphomevalonate kinase. purified PMK, PK/LDH-coupled NADH absorbance 340 nm. inhibition, % at 10 µM. 65,000 compounds, 0.49% hits;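 active means top-ranked compounds by inhibition in the single 10 µM screen, taking a fixed number of the strongest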;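 further: 0% = full reaction with DMSO carrier and 100% = background rate without enzyme reaction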
Fluor 339 460: intrinsic fluorescence of library compounds, ex339/em460 – biochemical, MLSMR library, data from DPM-DC assay, artefact control, profiling panel. compound autofluorescence, ex339/em460 nm, NADH buffer; hits give high values; 1 = no-compound wells, NADH background. fluorescence fold increase at 10 µM. 65,000 compounds, 5.5% hits. AID 709;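 active means at 10 µM, mean starting fluorescence two-fold or more over control wells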;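 further: signal is the first read of a kinetic run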
An asterisk follows results filed as active; i = inactive; . = no result given; + = active, no number.

SMILES	Abs 340nm	DPM-DC inhibit	Spn MK inh	NADH enzymes	PMK inhibit	Fluor 339 460
Cc1nn(-c2ccccc2)c2c1C(O)n1c(nc3ccccc31)S2 (stereo not given)	1	i	+	6.0%	10.0	1.03
Cc1ccc(-c2cn3nc(C)c(C)nc3n2)cc1	1	.	8.0	4.0%	12.0	2.9*
Cc1cccn2c(=O)c3cc(C(=O)NCc4cccnc4)c(=N)n(C(C)C)c3nc12	1.13	.	15.0	11.0%	7.0	3.7*
COc1ccc(OC)c2c(C)cc(N3CCN(C(=O)c4ccc(F)cc4)CC3)nc12	1.07	i	3.0	6.0%	4.0	2.94*
CCOC(=O)C1CCCN(Cc2ccc3c(c2)OCO3)C1 (stereo not given)	1.04	i	0.0	0.0%	0.0	1.08
COc1ccc(C(=O)N2CCN(Cc3ccccc3C)CC2)cc1OC	1.03	i	12.0	10.0%	11.0	1.1
Cn1c(C(O)c2ccccc2)nc(Cl)c1Cl (stereo not given)	1.06	i	3.0	1.0%	0.0	1.11
COc1ccc(-n2c(SCCC#N)nnc2-c2cc(Cl)ccc2OC)cc1Cl	1	i	0.0	4.0%	11.0	1.09
COc1ccc(C(=O)CSc2nnc(CNc3nc(-c4ccccc4)cs3)n2C)cc1	0.99	i	4.0	4.0%	8.0	1.1
Cc1ccc(CCP(=O)(O)CN2CCCCC2)cn1	1.05	i	3.0	6.0%	9.0	1.08
Cc1cc(=O)oc2cc(OCC(=O)N3CCc4ccccc4C3)ccc12	1.08	i	11.0	9.0%	3.0	1.98
O=C(Cn1c(=O)oc2ccccc21)N1CCCCC1	1.02	i	8.0	3.0%	0.0	1.1
CC(C)Cc1nc2oc3c(NCc4cccnc4)ncnc3c2c2c1CCC2	1.02	i	11.0	19.0%	16.0	2.59*
COc1ccccc1CNC(=O)C1CCN(S(=O)(=O)c2c(C)noc2C)CC1	1.04	i	1.0	5.0%	14.0	1.07
Cc1nn(-c2ccc(F)cc2)c2c1cc(C#N)c1nc3ccccc3n12	1	.	4.0	3.0%	2.0	2.48*
COc1cc(-c2nc3cnccc3n2C)cc(OC)c1OC	0.96	+	0.0	20.0%	19.0	1.15
Cc1ccc(Nc2nc(N)nc(CSc3nnc(-c4ccncc4)o3)n2)cc1	1.06	i	0.0	0.0%	0.0	1.12
CCNC(=O)CC1C(=O)N(c2ccccc2)C(=O)N1Cc1ccc(OC)cc1 (stereo not given)	0.98	i	7.0	2.0%	8.0	1.04
COc1ccc(-n2c(Cc3cccn3C)nnc2SCC(=O)NCCc2ccccc2)cc1	1	i	2.0	3.0%	6.0	1.06
CCOc1ccc2[nH]c(C)c(CN3CCCCC3)c(=O)c2c1	1.08	i	10.0	4.0%	0.0	3.04*
O=C1CSC(=Nc2cc(Cl)ccc2Cl)N1	1.07	i	13.0	6.0%	4.0	1.04
COc1ccc(C(=O)N2CCc3cc(OC)c(OC)cc3C2)cc1OC	1.07	i	4.0	3.0%	6.0	1.14
COc1cccc(C2c3c(oc4ccc(Cl)cc4c3=O)C(=O)N2c2cc(C)on2)c1OC (stereo not given)	1.05	i	1.0	4.0%	10.0	1.03
COc1ccc2c(c1)c(=O)oc1cc(OCC(=O)N3CCCC(C)C3)ccc12 (stereo not given)	1.04	.	3.0	5.0%	7.0	3.91*
COc1ccc(-n2cnnc2SCC(=O)N(C)C2CCS(=O)(=O)C2)cc1 (stereo not given)	1.01	i	2.0	6.0%	16.0	1.15
SMILES	Abs 340nm	DPM-DC inhibit	Spn MK inh	NADH enzymes	PMK inhibit	Fluor 339 460
O=C(Nc1ccc2nc(-c3cccs3)c(-c3cccs3)nc2c1)N1CCOCC1	1.05	+	5.0	19.0%	9.0	2.55*
Cn1c(C(=O)N2CCCC2)cc2c(=O)n(C)c3ccccc3c21	1.04	i	26.0	14.0%	6.0	1.08
COc1ccc(CN2CCN(C(=O)c3cc(OC)c(OC)c(OC)c3)CC2)cc1OC	1.06	i	62.0*	21.0%	0.0	1.09
CN(C)CCNc1nc(-c2ccco2)c2c(c1C#N)CC(C)(C)OC2	1.1	.	5.0	5.0%	4.0	2.2*
O=C(NC(C(=O)c1ccccc1)N1CCCCC1)c1ccccc1 (stereo not given)	1.04	i	2.0	4.0%	9.0	1.08
Cc1cccc(N2CCN(C(=O)c3cn(C)c(=O)c4c3c3ccccc3n4C)CC2)c1C	1.04	i	0.0	6.0%	15.0	1.89
COC(=O)c1[nH]c2cc(OC)ccc2c1NC(=O)CCN1CCN(Cc2ccc3c(c2)OCO3)CC1	1.05	i	5.0	4.0%	6.0	1.35
CC1CCC(NC(=O)C2CCN(c3cnccn3)CC2)CC1 (stereo not given)	1	i	6.0	4.0%	16.0	1.3
CCOc1ccccc1NC(=O)C1CCN(S(=O)(=O)c2cccc3cccnc23)CC1	1.06	i	8.0	7.0%	13.0	1.07
CCCn1c(SCC(N)=O)nc2c(c1=O)C1(CCCC1)Cc1ccccc1-2	1.03	i	0.0	4.0%	11.0	1.11
CC1=C(C(=O)OCCOc2ccccc2)C(c2ccc(C)o2)C2=C(CC(C)(C)CC2=O)N1 (stereo not given)	1.06	i	6.0	6.0%	3.0	1.19
CC1=C(C(=O)N2CCCCC2)C(c2cccs2)C2=C(CCCC2=O)N1 (stereo not given)	1.08	.	0.0	3.0%	9.0	2.06*
OCCNc1nc(-c2ccccc2)c2ccccc2n1	1.03	.	3.0	8.0%	12.0	2.38*
COc1ccc(NC(=O)c2oc3ccccc3c2NC(=O)C2CC2)cc1	1.07	i	0.0	5.0%	7.0	1.35
CCOC(=O)c1cccc(NC(=O)c2cc3sccc3n2C)c1	0.99	i	6.0	7.0%	13.0	1.11
CC(C)Cn1cc(C(=O)N2CCN(c3ccccn3)CC2)c2c3ccccc3n(C)c2c1=O	1.04	i	9.0	5.0%	7.0	2.09*
COC(=O)CN(c1ccccn1)S(=O)(=O)c1ccccc1	1.03	i	2.0	10.0%	6.0	3.14*
COc1ccc2[nH]c(=O)c(CN(CCCN(C)C)C(=O)Nc3ccccc3)cc2c1	1.11	i	8.0	13.0%	11.0	2.73*
CCOC(=O)c1oc2nc3c(cc2c1N)COC(C)(C)C3	1.07	i	11.0	13.0%	6.0	2.79*
Cc1ccccc1OCCCCc1c(C)n[nH]c1C	1.01	i	7.0	15.0%	31.0*	1.07
